SW480 rerep: inducers of DNA re-replication in SW480 colon cancer cells. hit rate 1.8% among 340,000. AID 624297. Potency, µM (highest dose often 46.1 µM), usual class: activators. SW480 DNA re-replication, Hoechst DNA content imaging, 48 h; also: nearly all actives have a fitted effect of over 55% in size
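Per well, 250 cells were exposed to pinned compound for 48 hr. Nuclear DNA was visualised with Hoechst (40 min, 37 C) and total object intensity recorded by fluorescence scanning.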
HT1080NT lethal: kills 2HG-producing HT-1080-NT fibrosarcoma cells; HT-1080-NT fibrosarcoma viability, CellTiter-Glo ATP luminescence, 48 h; Potency, µM (top dose mostly 46.1 µM), hits mostly cytotoxic; hit rate 1.6% among 360,000; AID 686970;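 also: NT is the 2HG producing partner of a matched IDH1 knockdown line; nearly all actives have a fitted effect of over 55% in size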
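Viability by CellTiter-Glo luminescence after 48 h compound exposure at 37C of HT-1080-NT cells (750/well, RPMI, 5% FBS). % activity scaled between DMSO wells and medium-only wells, then curve-fitted and categorized by curve class.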
KB-V1 cytotox: KB-V1 MDR subline cytotoxicity; KB-V1 MDR cells viability, CellTiter-Glo, 72 h; hit rate 3.4% among 400,000; AID 1347076; Potency, µM (doses to about 46.1 µM), usual class: cytotoxic; also: nearly all actives have a fitted effect of over 60% in size
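In this primary screen, KB-V1 cells overexpressing P-gp are incubated with library compounds (lowest to highest concentration) for 72 h at 37 degrees C before a luminescent ATP viability read.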
HT1080 IDH1KD tx: HT-1080 IDH1 knockdown cell toxicity (counter line). HT-1080 IDH1 knockdown viability, ATP luminescence, 48 h. Potency, µM (top dose mostly 46.1 µM), hits mostly cytotoxic. hit rate 2% among 360,000
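Cytotoxicity counter-line: IDH1KD HT-1080, 48 h, CellTiter-Glo. Curves classed by r2, magnitude and activity.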
KB-3-1 cytotox: KB-3-1 parental cell cytotoxicity. hit rate 1.4% among 400,000. Potency, µM (top dose mostly 46.1 µM), actives largely listed as cytotoxic. KB-3-1 viability, CellTiter-Glo ATP luminescence, 72 h; also: nearly all actives have a fitted effect of over 60% in size
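KB-3-1 cells, DMEM (no phenol red) + 10% FBS; compound by pin transfer, 72 h, 37 °C. Readout: CellTiter-Glo luminescence after 10 min. Data normalized, curve-fitted.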
MCF10A rerep: induces DNA re-replication in MCF 10a normal breast cells | MCF 10A DNA re-replication, Hoechst nuclear intensity, 48 h | Potency, µM (doses to about 46.1 µM), most hits filed as activators | hit rate 2.9% among 350,000 | AID 624296; also: nearly all actives have a fitted effect of over 50% in size
Of the large screens only hits and unclear results are named; the others gave an inactive call. Compounds with a hit are over-represented: about 8% of the library has one in this group of screens. Calls follow the shape of the dose curve; as a rule, active = well fitted curve in the direction sought with a large enough effect; inconclusive = small, poorly fitted or top-dose-only effect, or another doubt; inactive = no such curve, though single readings can be large; an effect the other way counts as inactive or inconclusive.

O=C1Nc2ccccc2CCC1Sc1nnc(-c2ccc(Cl)cc2)s1 (centres undefined)	HT1080NT lethal inconclusive, KB-V1 cytotox 18µM, KB-3-1 cytotox 21µM
Cc1cc(=O)[nH]c(Nc2c(C)n(C)n(-c3ccccc3)c2=O)n1	none
COc1ccc(C(C)=O)cc1COC(=O)Cc1n[nH]c(=O)c2ccccc12	KB-V1 cytotox 13µM
Cc1cc(N2CCC(C)CC2)nc(NCc2ccccc2)n1	SW480 rerep 0.517µM, KB-3-1 cytotox 13µM
Cc1ccc(S(=O)(=O)N2[C@H](CC(=O)c3cccs3)OC[C@@H]2C(C)C)cc1	HT1080NT lethal inconclusive, KB-V1 cytotox 18.4µM, HT1080 IDH1KD tx inconclusive, KB-3-1 cytotox 18.4µM (no result: SW480 rerep, MCF10A rerep)
COC(=O)C1=CN(Cc2ccc(OC)c(OC)c2)C=C(C(=O)OC)C1c1cccc(OC)c1OC	SW480 rerep inconclusive, MCF10A rerep inconclusive
Cc1ccccc1C(=O)Nc1ccc2nc3n(c(=O)c2c1)CCCC3	SW480 rerep inconclusive
Oc1ccc2ccc3[nH]cnc3c2c1	none
COc1ccccc1C(C)Nc1ccc(S(=O)(=O)N2CCN(C)CC2)cc1[N+](=O)[O-] (centres undefined)	none
CC(NC(=O)c1cc2ccccc2oc1=O)c1ccc(O)cc1 (centres undefined)	KB-V1 cytotox inconclusive
CC(=O)Nc1ccc(S(=O)(=O)NCCC(=O)NC2CCCCCC2)cc1	none
CC(=O)c1c(C)nn(CC(=O)NC2CCCN(Cc3ccc(CC(C)C)cc3)C2)c1C (centres undefined)	KB-3-1 cytotox inconclusive, MCF10A rerep inconclusive
COc1cccc(-c2nnc(SCC(=O)NC3CCCCC3)o2)c1	KB-3-1 cytotox inconclusive (no result: SW480 rerep, HT1080NT lethal, HT1080 IDH1KD tx, MCF10A rerep)
Cc1cc(-n2c(C)cc(C(=O)CSc3nnc4sc5ccccc5n34)c2C)no1	KB-V1 cytotox inconclusive
CC(Nc1nc(N2CCNCC2)nc2ccccc12)c1ccccc1 (centres undefined)	HT1080NT lethal inconclusive, HT1080 IDH1KD tx 15µM
Cc1ccc(C(=O)N2C(=S)C(c3ccc(F)cc3)=NC23CCN(C)CC3)cc1	SW480 rerep inconclusive, HT1080NT lethal inconclusive, KB-V1 cytotox inconclusive, HT1080 IDH1KD tx 18µM, MCF10A rerep inconclusive
Cc1ccc(NC(=O)C2CCCN(c3ncnc4onc(C)c34)C2)c(Cl)c1 (centres undefined)	KB-V1 cytotox inconclusive, KB-3-1 cytotox 2.6µM (no result: SW480 rerep, HT1080NT lethal, HT1080 IDH1KD tx, MCF10A rerep)
CC1(C(=O)NCc2cccc3ccccc23)CCN1CCc1ccccc1 (centres undefined)	HT1080NT lethal inconclusive, HT1080 IDH1KD tx inconclusive (no result: SW480 rerep, MCF10A rerep)
Cc1ccccc1CN(c1ccc(C(=O)N2CCCC2)cc1)S(C)(=O)=O	MCF10A rerep inconclusive
O=C1NC(=S)SC1=Cc1ccc(Cl)cc1	SW480 rerep inconclusive, HT1080 IDH1KD tx inconclusive, MCF10A rerep 9.2µM
Cc1[nH]c2ccccc2c1C(=O)COC(=O)C1CC(O)CN1S(=O)(=O)c1ccc(Cl)cc1 (centres undefined)	HT1080 IDH1KD tx inconclusive
Cc1nc(NCCc2ccc(F)cc2)c(C#N)c(C)c1[N+](=O)[O-]	SW480 rerep inconclusive, MCF10A rerep inconclusive
COc1cc(CNC2CCCC2)cc(Cl)c1OCc1ccc(F)cc1	HT1080NT lethal 16µM, KB-V1 cytotox inconclusive, HT1080 IDH1KD tx 21µM, KB-3-1 cytotox inconclusive, MCF10A rerep inconclusive
CCCCCCCCN1C(=O)[C@H](CC(=O)NCCCC)C[C@@]2(C(=O)OC)CC(C)(C)CC=C12	HT1080NT lethal inconclusive, KB-V1 cytotox 21µM, HT1080 IDH1KD tx inconclusive, KB-3-1 cytotox inconclusive (no result: SW480 rerep, MCF10A rerep)
Cc1oc(-c2ccc(Cl)cc2)nc1CN1CCCC(C(=O)NCc2ccccn2)C1 (centres undefined)	none

Screens (PubChem BioAssay)
